{
  "source": "paper PMC6919601",
  "about": "“Identification of Plasmodium dipeptidyl aminopeptidase allosteric inhibitors by high throughput screening” (PLoS ONE, 2019)",
  "note": "The whole screen tested about 110,000 compounds, of which about 230 (0.21%) showed an effect of 50% or more. The full list was thinned out, with strong results kept by preference.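 Note: 30 min substrate incubation versus DMSO and 10 µM JCP410 controls.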",
  "data": [
    {"molecular_target": "DPAP1 (Plasmodium falciparum, UniProt Q8IIJ9)", "sequence (Q8IIJ9 whole entry, looked up)": "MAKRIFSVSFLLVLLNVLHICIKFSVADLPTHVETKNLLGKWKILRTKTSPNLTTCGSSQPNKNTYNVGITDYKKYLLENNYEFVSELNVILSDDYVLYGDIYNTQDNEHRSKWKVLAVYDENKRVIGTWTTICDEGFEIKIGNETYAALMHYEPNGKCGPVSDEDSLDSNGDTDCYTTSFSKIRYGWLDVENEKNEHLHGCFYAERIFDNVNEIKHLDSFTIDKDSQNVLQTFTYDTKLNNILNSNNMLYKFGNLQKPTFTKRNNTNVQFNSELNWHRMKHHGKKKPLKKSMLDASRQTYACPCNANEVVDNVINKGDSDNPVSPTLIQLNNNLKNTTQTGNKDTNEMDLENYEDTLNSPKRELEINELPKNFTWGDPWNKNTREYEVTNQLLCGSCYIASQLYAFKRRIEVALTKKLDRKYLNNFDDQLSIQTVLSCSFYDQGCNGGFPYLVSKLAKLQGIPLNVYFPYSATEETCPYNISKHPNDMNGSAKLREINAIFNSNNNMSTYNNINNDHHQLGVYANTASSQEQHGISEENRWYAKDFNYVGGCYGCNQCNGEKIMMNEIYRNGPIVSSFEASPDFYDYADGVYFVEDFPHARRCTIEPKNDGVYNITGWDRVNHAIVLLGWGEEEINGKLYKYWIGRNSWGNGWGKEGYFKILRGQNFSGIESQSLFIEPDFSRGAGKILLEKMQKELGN", "assay": "primary screen, percent inhibition; read by cleavage of a fluorogenic dipeptide substrate; higher = more effect of the substance", "parameters": "species or system P. falciparum D10 trophozoite lysates; single well", "protocol": "HTS was performed in black 384-well plates. The first and last two columns of each plate contained our negative (DMSO) and positive (10 μM JCP410) controls, and the 20 central columns the test compounds at 10 μM. Compounds were first diluted 50-fold into assay buffer (50 mM sodium acetate, 5 mM MgCl2, 10 mM β-mercaptoethanol, and 0.1% CHAPS, pH 5.5) from a 10 mM DMSO stock plates. One microliter of this 200 μM intermediate stock plate was dispensed into the assay plate. […] After 30 min, the reaction was quenched with 20 μL of 0.5 M acetic acid, and the fluorescent intensity measured at 523 nm (λex = 492 nm) using an Analyst HT multimode plate reader (Molecular Devices).", "units": {"% Inhibition @ 10 uM": "%"}, "values": [
      {"smiles": "CCOc1ccc(C(=O)Nc2ccc(-c3nc4ncccc4o3)cc2)cc1Cl", "% Inhibition @ 10 uM": -4.82},
      {"smiles": "CC1CC2(C)CC(C(=O)O2)C1C(=O)O", "note": "(stereo not shown)", "% Inhibition @ 10 uM": -1.76},
      {"smiles": "CCS(=O)(=O)N1CCC(C(=O)NCc2ccc(F)cc2Cl)CC1", "% Inhibition @ 10 uM": -6.75},
      {"smiles": "CCCOc1ccc(C(=O)CCNC(C(=O)O)C(C)C)cc1", "note": "(stereo not shown)", "% Inhibition @ 10 uM": 2.8},
      {"smiles": "CCOc1ccc(C(=O)N(Cc2nc(-c3ccc(Cl)cc3)no2)C(C)C)cc1", "% Inhibition @ 10 uM": -1.84},
      {"smiles": "COc1cc(C(=O)NCc2cn3cccc(C)c3n2)cc(OC)c1OC", "% Inhibition @ 10 uM": 3.3},
      {"smiles": "O=C1c2cccc3cccc(c23)C(=O)N1CCN1CCN(S(=O)(=O)c2ccc(Cl)cc2)CC1", "% Inhibition @ 10 uM": 5.97},
      {"smiles": "CCc1cc2c(cc3c(=O)n(CC(=O)NCCc4ccc(OC)c(OC)c4)nc(CC)n32)s1", "% Inhibition @ 10 uM": 3.29},
      {"smiles": "COc1ccc(C(=O)CCN(C)CC(=O)O)cc1", "% Inhibition @ 10 uM": 55.8},
      {"smiles": "CCOc1cc(CN2CCSCC2)ccc1O", "% Inhibition @ 10 uM": 96.4},
      {"smiles": "CCOc1ccc(C2CC(=O)N3CN(C(C)c4ccccc4)CSC3=C2C#N)cc1", "note": "(stereo not shown)", "% Inhibition @ 10 uM": 53.1},
      {"smiles": "O=C(CCN1C(=O)C2C3C=CC(C3)C2C1=O)Nc1cccnc1", "note": "(stereo not shown)", "% Inhibition @ 10 uM": -0.551},
      {"smiles": "COCc1c(C#N)c(S)nc(C)c1[N+](=O)[O-]", "% Inhibition @ 10 uM": 30.8},
      {"smiles": "Cc1ccc(-n2nc(C)c3c(C)c(CCC(=O)NCC4CCCO4)c(C)nc32)cc1", "note": "(stereo not shown)", "% Inhibition @ 10 uM": 0.953},
      {"smiles": "NC(=O)C1CCCN(C2CCc3ccccc3C2)C1", "note": "(stereo not shown)", "% Inhibition @ 10 uM": -1.5},
      {"smiles": "CCc1nnc(NC(=O)CSc2nc(C(F)(F)F)cc(C)c2C#N)s1", "% Inhibition @ 10 uM": 59.2},
      {"smiles": "Cc1cccc(NS(=O)(=O)c2ccccc2)n1", "% Inhibition @ 10 uM": -3.56},
      {"smiles": "CCOc1ccc(-c2cn3ncsc3n2)cc1", "% Inhibition @ 10 uM": 2.41},
      {"smiles": "O=[N+]([O-])c1ccc(S(=O)(=O)n2cnc3ccccc32)cc1", "% Inhibition @ 10 uM": 2.81},
      {"smiles": "Cc1cccc(N2C(=O)C3C4c5ccccc5C(C)(c5ccccc54)C3C2=O)c1", "note": "(stereo not shown)", "% Inhibition @ 10 uM": 2.6},
      {"smiles": "Cc1oc2c(C)c3oc(=O)c(CC(=O)N4CCOCC4)c(C)c3cc2c1-c1ccccc1", "% Inhibition @ 10 uM": 2.54},
      {"smiles": "CCS(=O)(=O)c1nc(S(=O)(=O)c2ccc(C)cc2)c(NCCc2ccccc2)s1", "% Inhibition @ 10 uM": -5.89},
      {"smiles": "O=C(C1CCCC1)N1CCN(C(c2ccccc2)c2ccccc2)CC1", "% Inhibition @ 10 uM": 0.795},
      {"smiles": "Cc1cc(C)c2c3c1C1C=CCC1CN3C(C(=O)O)C1CC=CC21", "note": "(stereo not shown)", "% Inhibition @ 10 uM": 3.65},
      {"smiles": "CC(C)(C)c1cc(-c2ccco2)c(C#N)c(S)n1", "% Inhibition @ 10 uM": 20.6},
      {"smiles": "O=C1/C(=C\\c2ccccn2)CN(Cc2ccccc2)C/C1=C\\c1ccccn1", "% Inhibition @ 10 uM": 55.7},
      {"smiles": "COC(=O)CSc1nc(C)c(C)c(C)c1C#N", "% Inhibition @ 10 uM": 4.15},
      {"smiles": "CCOc1cc(CN2CCN(Cc3ccccc3)CC2)ccc1O", "% Inhibition @ 10 uM": 3.9},
      {"smiles": "O=C(/C=C/c1ccco1)c1ccc(F)cc1", "% Inhibition @ 10 uM": 14.1},
      {"smiles": "COc1cc(C(=O)NCc2nnc(SCC(=O)NC3CCCCC3)o2)cc(OC)c1OC", "% Inhibition @ 10 uM": 1.64},
      {"smiles": "Cc1ccc(C(=O)NC2(C(F)(F)F)C(=O)Nc3c2c(=O)[nH]c(=O)n3-c2ccc(Cl)cc2)cc1", "note": "(stereo not shown)", "% Inhibition @ 10 uM": -3.39},
      {"smiles": "Cc1ccc2nc3c(O)n(C)cnc-3c2c1", "% Inhibition @ 10 uM": 5.06},
      {"smiles": "Oc1nc(SCc2ccccc2)nc(O)c1Cc1ccccc1", "% Inhibition @ 10 uM": -2.12},
      {"smiles": "CCOc1ccc(-c2cc(NC(=O)Cn3ncc4c(=O)oc5ccc(C)cc5c43)on2)cc1", "% Inhibition @ 10 uM": -5.25},
      {"smiles": "CC(C)(C)c1ccc(C(=O)NCc2cccc3ccccc23)cc1", "% Inhibition @ 10 uM": -3.48},
      {"smiles": "Cc1nc2c(c(C)c1CCC(=O)N1CCC(C)CC1)c(=O)n(C)c(=O)n2C", "% Inhibition @ 10 uM": -3.1},
      {"smiles": "N#CC1=C2SCN(Cc3ccco3)CN2C(=O)CC1c1cccc2ccccc12", "note": "(stereo not shown)", "% Inhibition @ 10 uM": 45.5},
      {"smiles": "CCN(Cc1ccccc1)C(=O)c1cc2cc3cc(OC)ccc3nc2s1", "% Inhibition @ 10 uM": 50.3},
      {"smiles": "Cc1cc2c(c(S)n1)C(=O)O/C2=C\\c1ccco1", "% Inhibition @ 10 uM": 67.6},
      {"smiles": "COc1ccc(C2CC(=O)N3CN(CCCc4ccccc4)CSC3=C2C#N)cc1OC", "note": "(stereo not shown)", "% Inhibition @ 10 uM": 30.5},
      {"smiles": "O=c1[nH]c2sc3c(c2c(=O)n1-c1ccc(Cl)c(Cl)c1)CCC3", "% Inhibition @ 10 uM": -2.48},
      {"smiles": "COc1ccc2cc3cc(C(=O)NCCN4CCN(Cc5ccccc5)CC4)sc3nc2c1", "% Inhibition @ 10 uM": 94.4},
      {"smiles": "CC1C(C#N)=C(SCc2ccccc2)N=C2CC(C)(C)CC(O)=C21", "note": "(stereo not shown)", "% Inhibition @ 10 uM": 55.4},
      {"smiles": "COc1ccc(Br)cc1CNC(=O)c1ccc2c(c1)ncn2C1CCCC1", "% Inhibition @ 10 uM": 3.66},
      {"smiles": "CN(C)c1ccc(NC(=O)Nc2ccc(Cl)cc2)cc1", "% Inhibition @ 10 uM": 0.51},
      {"smiles": "O=C(O)c1ccccc1NC(=O)C12CC3CC(CC(C3)C1)C2", "% Inhibition @ 10 uM": -5.44},
      {"smiles": "Cn1cc(Br)c(C(=O)Nc2sc3c(c2C(N)=O)CCC3)n1", "% Inhibition @ 10 uM": 1.02},
      {"smiles": "COc1ccc(-c2cc(-c3ccccc3)nc(N3CCOCC3)n2)cc1OC", "% Inhibition @ 10 uM": -2.6},
      {"smiles": "Cc1nnc2c(NCc3ccccc3)nc3ccc(C(=O)c4ccccc4)cc3n12", "% Inhibition @ 10 uM": 0.454},
      {"smiles": "COc1ccc(Br)cc1C1CC(=O)N2CN(Cc3ccco3)CSC2=C1C#N", "note": "(stereo not shown)", "% Inhibition @ 10 uM": 60.5},
      {"smiles": "O=C(c1sc(N2CCOCC2)nc1-c1ccccc1)c1c[nH]c2ccccc12", "% Inhibition @ 10 uM": 72.2},
      {"smiles": "COc1cc2c(cc1OC)C(C(=O)N1CCC(C)CC1)C(c1cccnc1)N(C)C2=O", "note": "(stereo not shown)", "% Inhibition @ 10 uM": 1.83}
    ]}
  ]
}
